Results published in PubChem BioAssay (NCATS).
The source made the active and inactive calls. The call rests on the fitted dose curve; in most records, active means well fitted activation curve with a large enough effect; inconclusive means small, poorly fitted or top-dose-only effect; inactive means flat fitted curve, though single readings scatter.

test: Confirmation and Secondary Assay for Modulators of Hemoglobin Beta Chain Splicing at IVS2 705 locus (AID 930); conditions: HeLa EGFP-705 splicing reporter, GFP fluorescence, 48 h; series mostly up to 38.3 µM
Source text: NIH Chemical Genomics Center [NCGC] NIH Molecular Libraries Screening Centers Network [MLSCN] MLSCN Grant: 1 X01 MH080684-01 PI Name: Dr. Ryszard Kole NCGC Assay Overview: Modulation of Alternative Splicing as Therapy Abnormal splicing is associated with a number of diseases, including cancer and genetic diseases such as cystic fibrosis, muscular dystrophy and beta-thalassemia. Alteration of disease associated splicing patterns provides a promising target for treatment. […] Mutations in the second intron of the b-globin gene at positions 654 or 705 are clinically relevant and cause mis-splicing which results in an out of frame gene product. […] EGFP-705 HeLa Cells as screen system. HeLa cell lines were stably transfected with a construct in which the EGFP (enhanced green fluorescent protein) cDNA was interrupted by the second intron of the beta-globin gene (IVS2-705). The ISV2 intron contains mutations which cause mis-splicing of EGFP and premature termination of EGFP which results in a nonfluorescent protein product. […] Expression of the transgene was driven by the CMV promoter. We concluded that a low molecular weight compound, which restored correct splicing of intron 2 would also generate functional EGFP protein, resulting in a fluorescent signal. Thus, the HeLa cells that express the EGFP-705 construct can be used for validation of splice site specificity of compounds identified in primary screening of the ISV2 654 construct.
NCGC Assay Protocol Summary: Confirmatory Screening. Freshly thawed HeLa EGFP-705 cells were seeded in 5 ul of optimem media (Invitrogen) containing 2 % fetal calf serum (Hyclone) and 1x penicillin/streptomycin (Invitrogen) at a concentration of 500 cells per well in 1536-well plates. Cells were incubated overnight at 37C in 5% CO2. The next day, cells were treated with DMSO, 500 nM antisense ISV2 654 PNA control oligo, or library compound and allowed to grow at 37C in 5% CO2 for 2 days. The PNA oligo blocked the mutation site in the intron and allowed proper (wild type) splicing to occur, resulting in full length EGFP expression and also allowed for optimization of the assay parameters. Plates were read in the Acumen Explorer (TTP Labtech) using 488 nm laser excitation and 500-520 nm emission PMT filter in a 1 x 8 uM capture mode. Fluorescnet objects ranging in size from 5 to 250 uM were measured and the total peak GFP intensity for each well was used for data analysis. Keywords: Thalassemia, beta-thalassemia, beta-globin, EGFP, ISV2 654, ISV2 705, SSO, PNA, antisense, splicing, MLSMR, MLSCN, NIH Roadmap, qHTS, NCGC

Question: For `CN(C)c1ccc(-c2cc(NCc3ccccc3)ncn2)cc1`, which outcome is on record?
Answer: Its outcome is “inactive”.

Question: Which outcome does the source give for `N=c1ccn2c(n1)O[C@@H]1[C@@H](O)[C@H](CO)O[C@H]12` here?
Answer: Its outcome is “inactive”.

Question: For `Cc1cccc(CNc2ncnc3ccc(-c4ccc(C(=O)N(C)C)cc4)cc23)c1`, which outcome is on record?
Answer: The outcome was “inactive”.

Question: With `CN(C)c1ccc(-c2nc(N3CCNCC3)c3ccccc3n2)cc1` as the molecule, how does the outcome read?
Answer: Its outcome is “inactive”.

Question: Which outcome does the source give for `Nc1nc(Cl)nc2c1ncn2[C@@H]1O[C@@H](CO)[C@@H](O)[C@H]1O` here?
Answer: Its outcome is “inactive”.

Question: For `COc1ccc(CNc2nc(-c3ccccc3OC)nc3ccccc23)c(OC)c1`, which outcome is on record?
Answer: The outcome was “inactive”.

Question: With `COc1ccccc1-c1ccc2ncnc(NCc3cccnc3)c2c1` as the molecule, how does the outcome read?
Answer: Its outcome is “inactive”.

Question: For `CNc1ncncc1-c1ccc(C(=O)N(C)C)cc1`, which outcome is on record?
Answer: The outcome was “inactive”.

Question: Which outcome does the source give for `CN(C)Cc1ccccc1-c1ccc2ncnc(NC3CCNCC3)c2c1` here?
Answer: The outcome was “inactive”.

Question: With `CN(C)C(=O)c1ccc(-c2nc(Nc3ccc(F)cc3)c3ccccc3n2)cc1` as the molecule, how does the outcome read?
Answer: The outcome was “inactive”.

Question: Which outcome does the source give for `CS(=O)(=O)Nc1cccc(-c2nc(NCc3cccnc3)c3ccccc3n2)c1` here?
Answer: Its outcome is “inactive”.

Question: For `N[C@@H](Cc1ccccc1)C(=O)O`, which outcome is on record?
Answer: The outcome was “inactive”.

Question: Which outcome does the source give for `CN(C)c1ccc(-c2nc(Nc3ccncc3)c3ccccc3n2)cc1` here?
Answer: The outcome was “inactive”.

Question: For `COc1ccccc1-c1nc(NCc2ccccc2)c2ccccc2n1`, which outcome is on record?
Answer: The outcome was “inactive”.

Question: Which outcome does the source give for `CN(C)C(=O)c1ccc(-c2nc(Nc3ccncc3)c3ccccc3n2)cc1` here?
Answer: The outcome was “inactive”.

Question: For `Cc1cccc(CNc2nc(-c3cccnc3)nc3ccccc23)c1`, which outcome is on record?
Answer: The outcome was “inactive”.

Question: With `Cc1cnc(CNc2nc(-c3cccnc3)nc3ccccc23)cn1` as the molecule, how does the outcome read?
Answer: The outcome was “inactive”.

Question: Which outcome does the source give for `Cc1cccc(CNc2nc(-c3ccc(C(=O)N(C)C)cc3)nc3ccccc23)c1` here?
Answer: The outcome was “inactive”.
